# What was measured:
# Experiment in all cases: DAPPL (digital affinity profiling via proximity ligation, sequencing); 10 mM Tris-HCl pH 7.5, 50 mM NaCl, 1 mM DTT, 4% glycerol, room temperature, 30 min; GST-TFs on glutathione beads, 16-mer random dsDNA library, 0.1% formaldehyde crosslink after washing; high values mean tight binding
# Details in all cases: protein: recombinant; tags: N-terminal GST; dsDNA, one strand shown
# [1] = biological target: T1, FLI1 (Homo sapiens, UniProt Q01543 1-452)
# T1 sequence: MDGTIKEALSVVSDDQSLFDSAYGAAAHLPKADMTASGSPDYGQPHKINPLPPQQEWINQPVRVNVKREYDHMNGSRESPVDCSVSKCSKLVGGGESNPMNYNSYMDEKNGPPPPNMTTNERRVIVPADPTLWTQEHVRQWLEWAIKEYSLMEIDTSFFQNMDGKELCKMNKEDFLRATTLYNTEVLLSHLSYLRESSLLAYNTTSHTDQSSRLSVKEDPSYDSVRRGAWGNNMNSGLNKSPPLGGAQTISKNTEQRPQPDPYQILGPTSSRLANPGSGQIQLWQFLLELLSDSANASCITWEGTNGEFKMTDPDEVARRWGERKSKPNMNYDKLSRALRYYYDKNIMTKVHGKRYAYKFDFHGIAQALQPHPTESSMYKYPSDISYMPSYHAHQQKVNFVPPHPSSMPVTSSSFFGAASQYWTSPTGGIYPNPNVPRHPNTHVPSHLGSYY
# Outline: (§1)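 Binding signal is defined as a hexamer's read frequency for one factor over its frequency for the tag-only sample. To obtain reads, GST-fused human transcription factors were expressed in yeast, captured on glutathione beads, barcoded with DNA and pooled with that sample. Pools met 200 nmole of a 16-mer random double-stranded DNA library in Tris/NaCl/DTT/glycerol buffer for 30 min at room temperature before washing, 0.1% formaldehyde crosslinking, proximity ligation (BsaI/T4 ligase, 1 h, 37 °C), PCR and Illumina NextSeq500 sequencing.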
# [2] = biological target: T2, ELK1 (Homo sapiens, UniProt P19419 1-428)
# T2 sequence: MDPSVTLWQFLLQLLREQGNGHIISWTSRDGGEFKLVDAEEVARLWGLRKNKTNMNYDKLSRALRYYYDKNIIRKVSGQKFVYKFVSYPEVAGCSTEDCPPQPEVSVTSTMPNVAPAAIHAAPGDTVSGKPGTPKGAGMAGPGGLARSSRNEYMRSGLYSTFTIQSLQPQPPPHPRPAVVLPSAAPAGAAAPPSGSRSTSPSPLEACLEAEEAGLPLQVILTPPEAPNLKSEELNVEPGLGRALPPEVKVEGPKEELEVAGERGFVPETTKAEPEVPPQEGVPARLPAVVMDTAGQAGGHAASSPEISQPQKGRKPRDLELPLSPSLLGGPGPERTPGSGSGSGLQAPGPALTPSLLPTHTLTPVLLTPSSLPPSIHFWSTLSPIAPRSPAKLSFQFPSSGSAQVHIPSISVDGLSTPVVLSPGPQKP
# Outline: as §1
# [3] = biological target: T3, GABPA (Homo sapiens, UniProt Q06546 1-454)
# T3 sequence: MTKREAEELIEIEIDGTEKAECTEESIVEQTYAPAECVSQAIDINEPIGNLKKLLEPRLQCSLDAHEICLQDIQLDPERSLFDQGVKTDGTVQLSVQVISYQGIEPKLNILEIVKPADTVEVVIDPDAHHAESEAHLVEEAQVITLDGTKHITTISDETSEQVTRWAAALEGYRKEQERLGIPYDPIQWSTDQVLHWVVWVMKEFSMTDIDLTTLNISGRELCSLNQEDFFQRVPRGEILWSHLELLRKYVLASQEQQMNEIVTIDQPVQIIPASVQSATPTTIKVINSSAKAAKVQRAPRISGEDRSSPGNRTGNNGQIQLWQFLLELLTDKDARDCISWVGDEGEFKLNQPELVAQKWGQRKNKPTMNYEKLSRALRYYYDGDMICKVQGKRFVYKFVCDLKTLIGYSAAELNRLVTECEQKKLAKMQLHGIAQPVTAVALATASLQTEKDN
# Outline: as §1
# [4] = biological target: T4, ERG (Homo sapiens, UniProt P11308 1-479)
# T4 sequence: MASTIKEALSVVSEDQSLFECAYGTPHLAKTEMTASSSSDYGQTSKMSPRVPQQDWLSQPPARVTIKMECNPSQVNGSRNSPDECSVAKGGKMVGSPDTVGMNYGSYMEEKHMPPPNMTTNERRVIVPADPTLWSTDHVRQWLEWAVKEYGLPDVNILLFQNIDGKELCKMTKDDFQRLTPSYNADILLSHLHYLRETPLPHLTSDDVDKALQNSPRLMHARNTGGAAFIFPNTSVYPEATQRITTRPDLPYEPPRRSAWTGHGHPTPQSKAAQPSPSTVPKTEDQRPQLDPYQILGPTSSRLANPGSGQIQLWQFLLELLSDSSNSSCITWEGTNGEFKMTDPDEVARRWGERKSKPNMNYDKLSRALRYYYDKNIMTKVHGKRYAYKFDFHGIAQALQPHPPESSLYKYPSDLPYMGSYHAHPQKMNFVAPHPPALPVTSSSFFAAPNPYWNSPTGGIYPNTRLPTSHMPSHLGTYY
# Outline: as §1
# [5] = biological target: ELF1 (Homo sapiens, UniProt P32519 1-619)
# Chain of ELF1 (P32519 whole entry): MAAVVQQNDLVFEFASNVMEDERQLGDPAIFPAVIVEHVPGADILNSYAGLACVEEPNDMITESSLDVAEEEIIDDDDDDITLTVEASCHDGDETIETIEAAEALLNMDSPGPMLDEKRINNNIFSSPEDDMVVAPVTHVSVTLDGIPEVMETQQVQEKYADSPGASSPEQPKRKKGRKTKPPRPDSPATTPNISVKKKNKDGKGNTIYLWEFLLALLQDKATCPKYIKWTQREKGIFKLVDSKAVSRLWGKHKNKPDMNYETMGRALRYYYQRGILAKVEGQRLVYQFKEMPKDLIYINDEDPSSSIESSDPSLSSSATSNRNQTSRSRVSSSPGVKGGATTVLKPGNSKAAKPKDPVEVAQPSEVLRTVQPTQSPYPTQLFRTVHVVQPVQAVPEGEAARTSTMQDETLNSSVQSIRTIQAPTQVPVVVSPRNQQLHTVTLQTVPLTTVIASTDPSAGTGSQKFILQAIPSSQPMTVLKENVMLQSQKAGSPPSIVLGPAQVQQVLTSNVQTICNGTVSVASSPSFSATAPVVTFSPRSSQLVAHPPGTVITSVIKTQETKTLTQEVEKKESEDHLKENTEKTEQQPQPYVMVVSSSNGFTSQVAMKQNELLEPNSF
# Outline: as §1
# [6] = biological target: T5, EHF (Homo sapiens, UniProt Q9NZC4 1-300)
# T5 sequence: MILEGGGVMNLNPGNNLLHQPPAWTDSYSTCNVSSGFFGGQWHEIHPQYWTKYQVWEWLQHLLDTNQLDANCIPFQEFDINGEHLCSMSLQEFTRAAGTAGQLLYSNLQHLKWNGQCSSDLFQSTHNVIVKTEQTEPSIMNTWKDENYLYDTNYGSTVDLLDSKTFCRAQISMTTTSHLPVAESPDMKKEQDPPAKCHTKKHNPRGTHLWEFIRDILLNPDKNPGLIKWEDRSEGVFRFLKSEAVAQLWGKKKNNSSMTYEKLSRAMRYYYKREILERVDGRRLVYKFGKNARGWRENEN
# Outline: as §1
# [7] = biological target: SPI1 (Homo sapiens, UniProt P17947 1-270)
# Outline: as §1
# [8] = biological target: SPIB (Homo sapiens, UniProt Q01892 1-262)
# Chain of SPIB (Q01892 whole entry): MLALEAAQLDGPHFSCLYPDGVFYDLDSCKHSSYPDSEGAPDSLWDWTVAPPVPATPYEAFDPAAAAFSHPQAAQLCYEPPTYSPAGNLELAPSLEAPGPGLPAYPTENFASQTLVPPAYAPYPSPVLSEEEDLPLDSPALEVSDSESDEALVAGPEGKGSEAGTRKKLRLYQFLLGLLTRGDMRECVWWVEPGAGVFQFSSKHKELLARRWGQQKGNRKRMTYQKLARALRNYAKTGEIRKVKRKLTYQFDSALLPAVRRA
# Outline: as §1
# [9] = biological target: T6, ELK3 (Homo sapiens, UniProt P41970 1-407)
# T6 sequence: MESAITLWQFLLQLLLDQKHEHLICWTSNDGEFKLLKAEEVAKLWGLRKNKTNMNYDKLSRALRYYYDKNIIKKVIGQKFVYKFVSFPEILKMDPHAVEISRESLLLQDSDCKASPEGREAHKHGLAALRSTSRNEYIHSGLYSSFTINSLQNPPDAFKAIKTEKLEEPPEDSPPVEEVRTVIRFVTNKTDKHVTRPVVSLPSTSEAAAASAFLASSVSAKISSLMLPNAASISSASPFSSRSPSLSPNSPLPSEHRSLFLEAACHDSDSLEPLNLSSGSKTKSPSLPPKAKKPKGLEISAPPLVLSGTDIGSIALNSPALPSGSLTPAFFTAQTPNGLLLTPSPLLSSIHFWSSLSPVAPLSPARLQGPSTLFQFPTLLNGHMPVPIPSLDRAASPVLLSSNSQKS
# Outline: as §1
# [10] = biological target: T7, FEV (Homo sapiens, UniProt Q99581 1-238)
# T7 sequence: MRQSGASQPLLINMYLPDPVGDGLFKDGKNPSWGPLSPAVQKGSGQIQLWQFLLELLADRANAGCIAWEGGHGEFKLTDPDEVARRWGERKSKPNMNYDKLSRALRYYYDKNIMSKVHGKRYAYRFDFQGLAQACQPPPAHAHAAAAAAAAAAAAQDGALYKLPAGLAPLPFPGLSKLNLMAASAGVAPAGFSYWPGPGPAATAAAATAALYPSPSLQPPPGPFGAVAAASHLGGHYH
# Outline: as §1
# [11] = biological target: ETV5 (Homo sapiens, UniProt P41161 1-510)
# Chain of ETV5 (P41161 whole entry): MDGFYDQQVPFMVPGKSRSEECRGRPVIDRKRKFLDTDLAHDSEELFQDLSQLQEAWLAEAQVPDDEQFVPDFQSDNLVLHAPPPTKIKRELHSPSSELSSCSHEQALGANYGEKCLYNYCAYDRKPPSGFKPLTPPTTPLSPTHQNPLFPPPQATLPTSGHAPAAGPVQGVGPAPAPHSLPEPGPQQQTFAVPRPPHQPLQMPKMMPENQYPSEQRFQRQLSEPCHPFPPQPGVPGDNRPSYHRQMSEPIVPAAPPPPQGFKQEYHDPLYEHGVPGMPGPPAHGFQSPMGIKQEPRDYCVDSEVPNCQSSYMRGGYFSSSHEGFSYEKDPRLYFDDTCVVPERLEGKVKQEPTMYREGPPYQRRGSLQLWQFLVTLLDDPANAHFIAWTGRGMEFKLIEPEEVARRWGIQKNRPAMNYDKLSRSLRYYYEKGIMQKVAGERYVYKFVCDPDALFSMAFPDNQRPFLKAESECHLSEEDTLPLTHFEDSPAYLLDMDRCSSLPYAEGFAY
# Outline: as §1
# [12] = biological target: ELF4 (Homo sapiens, UniProt Q99607 1-663)
# Chain of ELF4 (Q99607 whole entry): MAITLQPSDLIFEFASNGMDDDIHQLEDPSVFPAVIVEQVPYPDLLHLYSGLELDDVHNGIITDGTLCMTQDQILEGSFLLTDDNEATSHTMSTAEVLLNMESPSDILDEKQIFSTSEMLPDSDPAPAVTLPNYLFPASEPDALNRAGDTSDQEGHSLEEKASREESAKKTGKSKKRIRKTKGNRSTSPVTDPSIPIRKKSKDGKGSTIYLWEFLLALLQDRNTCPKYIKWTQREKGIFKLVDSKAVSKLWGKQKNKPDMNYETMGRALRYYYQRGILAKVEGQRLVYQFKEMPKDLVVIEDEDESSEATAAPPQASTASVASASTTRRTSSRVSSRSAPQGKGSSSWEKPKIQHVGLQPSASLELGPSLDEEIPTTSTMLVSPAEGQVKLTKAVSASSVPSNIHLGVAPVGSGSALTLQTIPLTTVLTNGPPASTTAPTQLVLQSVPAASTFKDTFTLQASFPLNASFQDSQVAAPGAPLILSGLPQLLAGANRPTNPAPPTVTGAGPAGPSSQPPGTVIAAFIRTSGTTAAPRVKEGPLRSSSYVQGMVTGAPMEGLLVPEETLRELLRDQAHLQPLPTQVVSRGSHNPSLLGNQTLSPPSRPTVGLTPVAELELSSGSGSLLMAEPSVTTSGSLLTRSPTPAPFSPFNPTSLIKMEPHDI
# Outline: as §1
# [13] = biological target: ETV1 (Homo sapiens, UniProt P50549 1-477)
# Chain of ETV1 (P50549 whole entry): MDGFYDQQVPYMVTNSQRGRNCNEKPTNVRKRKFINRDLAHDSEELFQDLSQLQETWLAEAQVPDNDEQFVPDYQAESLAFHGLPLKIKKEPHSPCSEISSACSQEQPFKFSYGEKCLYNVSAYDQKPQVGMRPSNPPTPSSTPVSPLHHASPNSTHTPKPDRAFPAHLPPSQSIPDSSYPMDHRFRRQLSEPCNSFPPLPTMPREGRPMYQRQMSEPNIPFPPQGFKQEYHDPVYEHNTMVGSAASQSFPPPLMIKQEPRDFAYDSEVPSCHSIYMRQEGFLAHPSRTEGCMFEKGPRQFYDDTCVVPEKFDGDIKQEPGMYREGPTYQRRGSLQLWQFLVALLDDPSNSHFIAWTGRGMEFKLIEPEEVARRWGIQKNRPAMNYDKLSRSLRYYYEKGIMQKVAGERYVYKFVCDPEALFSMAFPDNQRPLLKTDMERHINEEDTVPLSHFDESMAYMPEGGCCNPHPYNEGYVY
# Outline: as §1
# [14] = biological target: T8, ERF (Homo sapiens, UniProt P50548 1-548)
# T8 sequence: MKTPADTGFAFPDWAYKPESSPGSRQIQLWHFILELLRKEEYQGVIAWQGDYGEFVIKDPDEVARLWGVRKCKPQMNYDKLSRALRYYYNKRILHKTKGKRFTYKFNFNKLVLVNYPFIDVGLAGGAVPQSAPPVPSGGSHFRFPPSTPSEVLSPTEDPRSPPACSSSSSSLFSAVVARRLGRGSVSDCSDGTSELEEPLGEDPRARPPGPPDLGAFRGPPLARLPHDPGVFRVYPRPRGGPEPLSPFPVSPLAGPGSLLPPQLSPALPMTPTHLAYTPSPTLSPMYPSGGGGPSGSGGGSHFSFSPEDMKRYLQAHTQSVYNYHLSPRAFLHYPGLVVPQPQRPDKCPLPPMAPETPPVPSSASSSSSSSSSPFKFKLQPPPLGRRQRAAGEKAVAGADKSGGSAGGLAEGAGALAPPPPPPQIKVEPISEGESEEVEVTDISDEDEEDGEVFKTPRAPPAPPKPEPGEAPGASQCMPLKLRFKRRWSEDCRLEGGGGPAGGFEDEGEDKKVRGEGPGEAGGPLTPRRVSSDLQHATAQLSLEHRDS
# Outline: as §1
# [15] = biological target: T9, ETV3L (Homo sapiens, UniProt Q6ZN32 1-361)
# T9 sequence: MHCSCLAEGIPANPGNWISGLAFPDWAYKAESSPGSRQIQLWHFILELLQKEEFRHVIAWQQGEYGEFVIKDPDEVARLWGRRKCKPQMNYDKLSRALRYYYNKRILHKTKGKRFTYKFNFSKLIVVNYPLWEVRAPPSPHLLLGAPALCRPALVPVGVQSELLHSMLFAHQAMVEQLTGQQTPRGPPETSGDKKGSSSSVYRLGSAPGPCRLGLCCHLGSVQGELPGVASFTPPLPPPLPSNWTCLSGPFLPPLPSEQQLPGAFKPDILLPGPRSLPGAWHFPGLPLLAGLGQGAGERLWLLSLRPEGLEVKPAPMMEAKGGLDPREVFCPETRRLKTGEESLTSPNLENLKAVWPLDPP
# Outline: as §1
# [16] = biological target: T10, ETS2 (Homo sapiens, UniProt P15036 1-469)
# T10 sequence: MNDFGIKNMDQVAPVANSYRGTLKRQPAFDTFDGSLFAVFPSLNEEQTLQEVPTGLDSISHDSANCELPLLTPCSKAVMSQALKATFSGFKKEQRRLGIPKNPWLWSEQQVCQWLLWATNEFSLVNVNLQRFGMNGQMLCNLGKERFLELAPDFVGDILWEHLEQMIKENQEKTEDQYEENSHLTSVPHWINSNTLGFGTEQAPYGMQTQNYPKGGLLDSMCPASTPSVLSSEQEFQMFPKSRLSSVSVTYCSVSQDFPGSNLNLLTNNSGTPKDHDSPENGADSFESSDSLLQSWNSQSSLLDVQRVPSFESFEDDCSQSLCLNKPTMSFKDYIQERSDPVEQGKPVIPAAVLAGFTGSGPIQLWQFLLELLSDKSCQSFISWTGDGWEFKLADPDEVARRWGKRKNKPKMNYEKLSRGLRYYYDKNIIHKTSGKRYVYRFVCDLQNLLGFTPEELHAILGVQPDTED
# Outline: as §1
# [17] = biological target: T11, SPDEF (Homo sapiens, UniProt O95238 1-335)
# T11 sequence: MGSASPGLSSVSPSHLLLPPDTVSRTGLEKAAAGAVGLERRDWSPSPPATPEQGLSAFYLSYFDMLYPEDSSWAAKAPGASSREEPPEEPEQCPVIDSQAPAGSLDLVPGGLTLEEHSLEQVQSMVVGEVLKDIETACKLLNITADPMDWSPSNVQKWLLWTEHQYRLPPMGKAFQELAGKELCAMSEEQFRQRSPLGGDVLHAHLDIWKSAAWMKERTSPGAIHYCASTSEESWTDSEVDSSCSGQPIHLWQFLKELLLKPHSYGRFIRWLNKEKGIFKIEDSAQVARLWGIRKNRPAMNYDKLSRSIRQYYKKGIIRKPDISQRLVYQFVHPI
# Outline: as §1
# [18] = biological target: T12, ETV3 (Homo sapiens, UniProt P41162-2 1-143)
# T12 sequence: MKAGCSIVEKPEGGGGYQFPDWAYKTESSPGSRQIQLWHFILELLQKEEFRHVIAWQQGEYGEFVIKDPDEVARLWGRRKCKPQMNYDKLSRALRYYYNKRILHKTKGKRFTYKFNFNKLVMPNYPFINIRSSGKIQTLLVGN
# Outline: as §1
# [19] = biological target: ETV6 (Homo sapiens, UniProt P41212 1-452)
# Chain of ETV6 (P41212 whole entry): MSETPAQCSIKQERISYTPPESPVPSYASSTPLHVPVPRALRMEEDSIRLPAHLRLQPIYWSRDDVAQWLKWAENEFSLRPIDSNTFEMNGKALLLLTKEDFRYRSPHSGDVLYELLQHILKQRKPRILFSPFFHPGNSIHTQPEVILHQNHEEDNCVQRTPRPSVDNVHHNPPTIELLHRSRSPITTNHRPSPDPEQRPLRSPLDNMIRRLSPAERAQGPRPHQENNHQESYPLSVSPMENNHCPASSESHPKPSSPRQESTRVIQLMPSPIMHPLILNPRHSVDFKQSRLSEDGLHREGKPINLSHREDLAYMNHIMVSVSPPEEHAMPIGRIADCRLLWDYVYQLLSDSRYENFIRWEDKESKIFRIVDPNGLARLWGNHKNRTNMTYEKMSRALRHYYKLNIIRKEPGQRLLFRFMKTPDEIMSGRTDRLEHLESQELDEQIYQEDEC
# Outline: as §1
sequence,measurement,setting,value
CATGCA,binding signal,[1],"1.1 fold enrichment (6-mer frequency, TF over GST control)"
same,binding signal,[2],"1.08 fold enrichment (6-mer frequency, TF over GST control)"
same,binding signal,[3],"1.16 fold enrichment (6-mer frequency, TF over GST control)"
same,binding signal,[4],"1.04 fold enrichment (6-mer frequency, TF over GST control)"
same,binding signal,[5],"1.1 fold enrichment (6-mer frequency, TF over GST control)"
same,binding signal,[6],"1.12 fold enrichment (6-mer frequency, TF over GST control)"
same,binding signal,[7],"1.02 fold enrichment (6-mer frequency, TF over GST control)"
same,binding signal,[8],"1.07 fold enrichment (6-mer frequency, TF over GST control)"
same,binding signal,[9],"1.02 fold enrichment (6-mer frequency, TF over GST control)"
same,binding signal,[10],"1.1 fold enrichment (6-mer frequency, TF over GST control)"
same,binding signal,[11],"1.1 fold enrichment (6-mer frequency, TF over GST control)"
same,binding signal,[12],"1.11 fold enrichment (6-mer frequency, TF over GST control)"
same,binding signal,[13],"1.11 fold enrichment (6-mer frequency, TF over GST control)"
same,binding signal,[14],"1.09 fold enrichment (6-mer frequency, TF over GST control)"
same,binding signal,[15],"1.16 fold enrichment (6-mer frequency, TF over GST control)"
same,binding signal,[16],"1.06 fold enrichment (6-mer frequency, TF over GST control)"
same,binding signal,[17],"1.13 fold enrichment (6-mer frequency, TF over GST control)"
same,binding signal,[18],"1.05 fold enrichment (6-mer frequency, TF over GST control)"
same,binding signal,[19],"1.18 fold enrichment (6-mer frequency, TF over GST control)"

# — publication PMC7862700, “An all-to-all approach to the identification of sequence-specific readers for epigenetic DNA modifications on cytosine”
